Laboratory results published in PubChem BioAssay.
Values joined by “and” are separate entries in the source; they are usually repeats but may differ in a detail not shown here. Equal entries are not always repeated. Active and inactive are the calls of the source.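 How the source made its calls, unless noted: active means compounds whose cell count with miR-34 switched on is under 0.7 times the count with it off; inactive means the rest.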

Tests used:
[1] = sensitizers of A549 cells to miR-34 induction, primary screen, imaging, A549 dox-inducible miR-34, nuclei and caspase counts (AID 1347080); details: A549 miR-34 inducible, Hoechst nuclei count, 48 h; further: test concentration not given here
[2] = survival rescue of mitochondrial mutant cells in low glucose, primary screen, MELAS cybrids, Rieske KO mouse fibroblasts, CellTiter-Glo (AID 1508586;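 active means mean z-score across replicates of 1.96 or higher in either the MELAS or the Rieske mutant cell line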;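 further: test concentration not given here; z relative to plate mean and SD of compound and empty wells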)
[3] = viability rescue of complex I mutant cybrids, primary screen, cell-based, galactose medium, ATP luminescence (AID 1645843;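 active means z-score of at least 1.8 in each of two replicates, scored against plate mean and spread of sample wells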;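 further: positive z means more ATP and so rescue of galactose-driven cybrid death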); details: complex I mutant cybrid cells, 72 h, stronger effect = higher value
[4] = stronger effect = lower value, cell number ratio, induced over uninduced
[5] = measured here: relative caspase fold change +Dox/-Dox
[6] = measured here: total cells with miR-34 induction, stronger effect = lower value
[7] = measured here: total cells without miR-34 induction
[8] = MELAS cybrid survival, CellTiter-Glo 48 h, stronger effect = higher value
[9] = Rieske KO mouse fibroblast survival, CellTiter-Glo 72 h

## Cc1ncc(-c2cc(C(=O)N(C)Cc3csc(C)n3)c3ccc(F)cc3n2)cn1
[1]; [4]
  fold change: 0.883 (inactive)
[1]; [5]
  fold change: 2.05
[1]; [6]
  cell count: 8360
[1]; [7]
  cell count: 9470
[2]; [8]
  z-score: -0.361 (inactive)
[2]; [9]
  z-score: -0.299
[3]
  z-score: -0.38 (inactive)

## Cc1nc(C)c(-c2ccnc(N)n2)s1
[1]; [4]
  fold change: 0.869 (inactive)
[1]; [5]
  fold change: 0.21
[1]; [6]
  cell count: 8060
[1]; [7]
  cell count: 9270
[2]; [8]
  z-score: 0.483 (inactive)
[2]; [9]
  z-score: -0.306
[3]
  z-score: -0.255 (inactive)

## CN(C)C(=O)CN(C)C(=O)c1cccc(Nc2ncnc3c2cnn3C)c1
[1]; [4]
  fold change: 0.866 (inactive)
[1]; [5]
  fold change: 1.54
[1]; [6]
  cell count: 8650
[1]; [7]
  cell count: 9990
[2]; [8]
  z-score: 0.0352 (inactive)
[2]; [9]
  z-score: -0.276
[3]
  z-score: -0.525 (inactive)

## CC(=O)NCC(=O)N1CCN(Cc2ccc3c(c2)OCO3)C(=O)C1
[1]; [4]
  fold change: 0.905 (inactive)
[1]; [5]
  fold change: 1.72
[1]; [6]
  cell count: 8860
[1]; [7]
  cell count: 9790
[2]; [8]
  z-score: 0.0526 (inactive)
[2]; [9]
  z-score: -0.343
[3]
  z-score: -0.565 (inactive)

## O=C(O)c1ccc(-c2ccccc2[N+](=O)[O-])o1
[1]; [4]
  fold change: 0.891 (inactive)
[1]; [5]
  fold change: 0.452
[1]; [6]
  cell count: 8650
[1]; [7]
  cell count: 9710
[2]; [8]
  z-score: -0.508 (inactive)
[2]; [9]
  z-score: -0.463
[3]
  z-score: 0.32 (inactive)

## CCc1noc(Cn2cnc3sc4c(c3c2=O)CCC(C)C4)n1 (stereo not drawn)
[1]; [4]
  fold change: 0.911 (inactive)
[1]; [5]
  fold change: 1.55
[1]; [6]
  cell count: 8510
[1]; [7]
  cell count: 9340
[2]; [8]
  z-score: 0.0666 (inactive)
[2]; [9]
  z-score: 0.0902
[3]
  z-score: -0.515 (inactive)

## Cc1ccc(Sc2cccc3nc(N)nc(N)c23)cc1
[1]; [4]
  fold change: 1.07 (inactive)
[1]; [5]
  fold change: 0.775
[1]; [6]
  cell count: 3810
[1]; [7]
  cell count: 3570
[2]; [8]
  z-score: 0.0344 (inactive)
[2]; [9]
  z-score: 0.646
[3]
  z-score: -2.52 (inactive)

## Cc1nn(C)c(C)c1-c1ccnc(N(C)Cc2cc(-c3ccccn3)no2)n1
[1]; [4]
  fold change: 0.81 (inactive)
[1]; [5]
  fold change: 1.13
[1]; [6]
  cell count: 6820
[1]; [7]
  cell count: 8420
[2]; [8]
  z-score: -0.553 (inactive)
[2]; [9]
  z-score: 0.716
[3]
  z-score: -0.45 (inactive)

## O=C(Cn1nnc(-c2ccccc2)n1)Nc1ccnn1Cc1ccccc1
[1]; [4]
  fold change: 0.843 (inactive)
[1]; [5]
  fold change: 1.22
[1]; [6]
  cell count: 7640
[1]; [7]
  cell count: 9060
[2]; [8]
  z-score: -0.218 (inactive)
[2]; [9]
  z-score: -0.596
[3]
  z-score: 0.045 (inactive)

## O=C(O)CSc1nc(-c2cccc(Cl)c2)no1
[1]; [4]
  fold change: 0.912 (inactive)
[1]; [5]
  fold change: 0.254
[1]; [6]
  cell count: 8810
[1]; [7]
  cell count: 9660
[2]; [8]
  z-score: 0.659 (inactive)
[2]; [9]
  z-score: -0.279
[3]
  z-score: 0.49 (inactive)

## COc1ccc(CCNCC(O)COc2cccc(C)c2)cc1OC (stereo not drawn)
[1]; [4]
  fold change: 0.915 (inactive)
[1]; [5]
  fold change: 0.555
[1]; [6]
  cell count: 8400
[1]; [7]
  cell count: 9170
[2]; [8]
  z-score: -1.33 (inactive)
[2]; [9]
  z-score: 0.533
[3]
  z-score: -0.99 (inactive)

## COc1ccc(CN(C)C(=O)Nc2nc(C)n(C)n2)c2cccnc12
[1]; [4]
  fold change: 0.889 (inactive)
[1]; [5]
  fold change: 0.916
[1]; [6]
  cell count: 8870
[1]; [7]
  cell count: 9980
[2]; [8]
  z-score: 0.16 (inactive)
[2]; [9]
  z-score: -0.562
[3]
  z-score: -0.55 (inactive)

## COc1ccc(CC(N)=O)cc1
[1]; [4]
  fold change: 0.918 (inactive)
[1]; [5]
  fold change: 0.564
[1]; [6]
  cell count: 8020
[1]; [7]
  cell count: 8730
[2]; [8]
  z-score: 0.385 (inactive)
[2]; [9]
  z-score: 0.663
[3]
  z-score: -0.175 (inactive)

## Oc1ccc(C=Cc2cc(O)cc(O)c2)cc1
[1]; [4]
  fold change: 2.61 (inactive) and 0.913 (inactive)
[1]; [5]
  fold change: 1.12 and 0.945
[1]; [6]
  cell count: 6320 and 7520
[1]; [7]
  cell count: 2420 and 8230
[2]; [8]
  z-score: -0.411 (inactive)
[2]; [9]
  z-score: 0.338
[3]
  z-score: 1.1 (inactive)

## CCOC(=O)c1c(C)nn(-c2ccc(OC)cc2)c1C
[1]; [4]
  fold change: 0.895 (inactive)
[1]; [5]
  fold change: 0.849
[1]; [6]
  cell count: 7720
[1]; [7]
  cell count: 8620
[2]; [8]
  z-score: 0.662 (inactive)
[2]; [9]
  z-score: 0.769
[3]
  z-score: 0.595 (inactive)

## Cc1ccc(C(=O)N2CCC(Cc3ccccc3)CC2)cc1
[1]; [4]
  fold change: 0.922 (inactive)
[1]; [5]
  fold change: 1.12
[1]; [6]
  cell count: 7870
[1]; [7]
  cell count: 8540
[2]; [8]
  z-score: -0.903 (inactive)
[2]; [9]
  z-score: 0.658
[3]
  z-score: -0.71 (inactive)

## Cc1cc(=O)oc2cc(OC3OC(CO)C(O)C(O)C3O)ccc12 (stereo not drawn)
[1]; [4]
  fold change: 0.875 (inactive)
[1]; [5]
  fold change: 0.68
[1]; [6]
  cell count: 8660
[1]; [7]
  cell count: 9900
[2]; [8]
  z-score: 0.734 (inactive)
[2]; [9]
  z-score: -0.54
[3]
  z-score: 0.72 (inactive)

## O=C(O)c1ccc(-c2ccccc2Cl)o1
[1]; [4]
  fold change: 0.867 (inactive)
[1]; [5]
  fold change: 0.416
[1]; [6]
  cell count: 7840
[1]; [7]
  cell count: 9050
[2]; [8]
  z-score: -0.894 (inactive)
[2]; [9]
  z-score: 0.4
[3]
  z-score: 0.53 (inactive)

## COc1ccc(S(=O)(=O)N2CCN(S(=O)(=O)c3ccc4c(c3)OCCO4)CC2)cc1
[1]; [4]
  fold change: 0.881 (inactive)
[1]; [5]
  fold change: 0.373
[1]; [6]
  cell count: 8270
[1]; [7]
  cell count: 9390
[2]; [8]
  z-score: -0.316 (inactive)
[2]; [9]
  z-score: -0.269
[3]
  z-score: 0.51 (inactive)

## O=S(=O)(O)CCNC1CCCCC1
[1]; [4]
  fold change: 0.931 (inactive)
[1]; [5]
  fold change: 0.147
[1]; [6]
  cell count: 9490
[1]; [7]
  cell count: 10200
[2]; [8]
  z-score: 0.282 (inactive)
[2]; [9]
  z-score: -0.218
[3]
  z-score: 0.78 (inactive)

## O=C1CN(C(=O)Nc2nncs2)CCN1Cc1cccc(F)c1
[1]; [4]
  fold change: 0.896 (inactive)
[1]; [5]
  fold change: 1.07
[1]; [6]
  cell count: 9320
[1]; [7]
  cell count: 10400
[2]; [8]
  z-score: 0.315 (inactive)
[2]; [9]
  z-score: -0.441
[3]
  z-score: -0.53 (inactive)

## O=C(NCC(c1ccccc1)c1ccccc1)Nc1nncs1
[1]; [4]
  fold change: 0.844 (inactive)
[1]; [5]
  fold change: 1.57
[1]; [6]
  cell count: 7570
[1]; [7]
  cell count: 8970
[2]; [8]
  z-score: -0.117
[2]; [9]
  z-score: 3.64
[3]
  z-score: 1.59 (inactive)

## OC(CNCC(O)C1CCc2cc(F)ccc2O1)C1CCc2cc(F)ccc2O1 (stereo not drawn)
[1]; [4]
  fold change: 1.62 (inactive)
[1]; [5]
  fold change: 0.335
[1]; [6]
  cell count: 2500
[1]; [7]
  cell count: 1540
[2]; [8]
  z-score: 0.602
[2]; [9]
  z-score: 2.88
[3]
  z-score: -2.66 (inactive)

## O=C(OC1Cc2c(O)cc(O)cc2OC1c1cc(O)c(O)c(O)c1)c1cc(O)c(O)c(O)c1 (stereo not drawn)
[1]; [4]
  fold change: 0.855 (inactive) and 0.924 (inactive)
[1]; [5]
  fold change: 1.5 and 0.635
[1]; [6]
  cell count: 9030 and 8300
[1]; [7]
  cell count: 10600 and 8990
[2]; [8]
  z-score: -0.179 (inactive)
[2]; [9]
  z-score: -0.151
[3]
  z-score: -1.44 (inactive)
